Measured values as given in PubChem BioAssay (NCI).
About 83,000 compounds went through this panel and 20% of them were active in at least one assay; those are over-represented in the sample as a whole.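 Each cell line was grown in a 96-well plate and treated with one concentration of compound for 48 hours. Values below 10 were considered active.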 The source made the active and inactive calls.

tested on: UACC-62 melanoma; experiment: NCI-60 one-dose screen, 48 h (100 = growth as untreated, 0 = no growth, -100 = all killed); details: 10 µM unless noted

| Compound | growth |
| --- | --- |
| O=C1/C(=C/c2ccccc2Br)COc2ccc(O)cc21 | 66.4% (inactive) |
| O=S(=O)(Nc1ccc(Cl)c(C(F)(F)F)c1)c1ccc(-c2cnc(C3CC3)o2)cc1 | -10.2% (active) |
| Cc1cc(=O)oc2cc(OCc3nn4c(Nc5nc6ccccc6s5)c(-c5ccccc5)nc4s3)ccc12 | 84.4% (inactive) |
| COC(=O)c1c(C)c2n(c1C)C(=O)C(c1ccccc1)=C2 | 58.7% (inactive) |
| C#CCOC(=O)/C=C/c1cn(-c2ccccc2)nc1-c1ccc(OC)cc1 | 85.4% (inactive) |
| Cc1c2cnccc2c(C)c2c1c1cc(C#N)ccc1n2C | -52.6% (active) |
| COC(=O)c1cc(N=C2NC(=O)/C(=C/C=C/c3ccccc3)S2)ccc1O | 33.6% (inactive) |
| Cc1ccc2c(Cn3cc(CSc4nc5ccccc5o4)nn3)cc(=O)oc2c1 | 104% (inactive) |
| NS(=O)(=O)c1ccccc1NC(=O)Nc1nc2ccccc2s1 | 101% (inactive) |
| CCOC(=O)C1=C(N)Oc2c(sc3c(F)cccc23)C1c1ccc(O)cc1 (stereo unspecified) | 26.3% (inactive) |
| COc1ccc(/C=C/C(=O)c2ccc(Nc3ccnc4cc(Cl)ccc34)cc2)cc1 | 92.3% (inactive) |
| Cc1cc(S(=O)(=O)/N=C(\N)n2nc(C)c(C)c2C)c(SCc2ccccc2)cc1Cl | 71.1% (inactive) |
| COc1ccc(/C=C(\C#N)n2nnc3cc(Cl)ccc32)cc1 | 9.49% (active) |
| CSc1nnc(-c2cc3c([nH]c4ccccc43)c(-c3cccc(O)c3)n2)n1-c1ccccc1 | 42.3% (inactive) |
| O=C(O)c1ccc(-n2cc(/C=N/Nc3ccccc3)c(-c3ccc(F)cc3F)n2)cc1 | -14.3% (active) |
| O=C(/C=C/c1cccc(Cl)c1)c1ccc(Nc2nc(Nc3ccc(F)cc3)nc(Nc3ccc(Cl)cc3)n2)cc1 | 108% (inactive) |
| NC(=O)c1cccc(-n2ccc3cc(NC(=O)c4ccc(N5CCOCC5)c(C(F)(F)F)c4)ccc32)n1 | 50.9% (inactive) |
| CCn1cc(C(=O)NNC(=S)Nc2ccc(C)cc2)c(=O)c2ccc(C)nc21 | 91.3% (inactive) |

| Compound | growth |
| --- | --- |
| CC(C)(Sc1cc(C(C)(C)C)c(OC(=O)CCCC(=O)O)c(C(C)(C)C)c1)Sc1cc(C(C)(C)C)c(OC(=O)CCCC(=O)O)c(C(C)(C)C)c1 | -19.7% (active) |
| O=C(O)c1cn(C2CC2)c2cc(N3CCN(C(=O)N(c4ccccc4)c4nc(-c5ccccc5)cs4)CC3)c(F)cc2c1=O | -4% (active) |
| Cc1cccc(/C=C/c2c(C(=O)/C=C/c3ccccc3)c(C)nc3ccccc23)c1 | -67.3% (active) |
| O=C(/C=C/c1ccccc1)Nc1ncc(Cc2ccccc2Cl)s1 | 34.1% (inactive) |
| O=C(Nc1cccc(Cl)c1)Nc1cccc(Cn2c(=O)[nH]c3ccc(Oc4ncccn4)cc3c2=O)c1 | 49.3% (inactive) |
| Cc1ccc2c(c1)=C/C(=C\c1cc(-c3ccccc3)oc1O)C(=O)N=2 | 101% (inactive) |
| c1ccc(Cn2cc3c(c2)-c2oncc2CC3)cc1 | 23.6% (inactive) |
| CCN(CC)c1ccc(\C=N/N=C(N)/C(N)=N\N=C/c2ccc(N(CC)CC)cc2)cc1 | 104% (inactive) |
| Nc1ncc(-c2ccc3ncnc(Nc4cccc(Cl)c4)c3c2)cn1 | 50.6% (inactive) |
| c1ccc([P+](c2ccccc2)(c2ccccc2)c2ccc3c4ccc([P+](c5ccccc5)(c5ccccc5)c5ccccc5)c5cccc(c6cccc2c63)c54)cc1 | 15% (inactive) |
| Cc1ccc(NC(=O)Cn2cc(CN3CCN(c4ccnc5cc(Cl)ccc45)CC3)nn2)cc1 | 77.7% (inactive) |
| O=C(Nc1nc(-c2ccc(Cl)cc2)nc2c1sc(=S)n2-c1ccccc1)C(F)(F)F | 21.1% (inactive) |
| C#CCOc1ccc2ncnc(Nc3ccc(NC(=O)C=C)cc3)c2c1 | -68.7% (active) |
| Cn1cc(-c2csc(-c3c[nH]c4ccc(Br)cc34)n2)c2ccnc(Cl)c21 | 68.8% (inactive) |
| Nc1ncnc2c1c(-c1cccc(Cl)c1)nn2CC(=O)N1CCOCC1 | 93.7% (inactive) |
| CCSc1oc(-c2ccccc2)nc1[P+](c1ccccc1)(c1ccccc1)c1ccccc1 | -0.29% (active) |
| O=S(=O)(Nc1cc(F)cc(Cl)c1)c1ccc(-c2cnc(C3CC3)o2)cc1 | 35.1% (inactive) |
| COc1cc2oc(-c3cccc(NC(=O)c4ccccc4)c3)cc(=O)c2c(OC)c1OC | 66.8% (inactive) |
